The source made the active and inactive calls.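 How the source made its calls: active means calcium activation more than 3 SD above the typical response in the agonist read; inactive means the rest.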

Chain of Thyrotropin-releasing hormone receptor (Homo sapiens) (P34981 whole entry, looked up): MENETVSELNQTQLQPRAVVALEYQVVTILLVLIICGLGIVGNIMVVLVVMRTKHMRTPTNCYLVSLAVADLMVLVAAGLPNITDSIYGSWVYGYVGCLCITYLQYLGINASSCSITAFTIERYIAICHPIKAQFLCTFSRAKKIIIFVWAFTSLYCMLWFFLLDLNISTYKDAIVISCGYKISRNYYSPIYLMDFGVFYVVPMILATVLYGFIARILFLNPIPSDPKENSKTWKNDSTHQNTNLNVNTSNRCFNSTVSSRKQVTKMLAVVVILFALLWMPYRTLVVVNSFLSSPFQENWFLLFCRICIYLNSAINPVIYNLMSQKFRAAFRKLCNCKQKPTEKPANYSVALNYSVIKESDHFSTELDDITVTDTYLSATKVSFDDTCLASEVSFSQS

This test addresses Thyrotropin-releasing hormone receptor (Homo sapiens) (UniProt P34981). The test is described as follows: qHTS for Small Molecule Agonists and Allosteric Enhancers of Human TRH Receptor: Validation Screen for Agonists (AID 493127).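 Further: intracellular calcium rise by fluo-8 fluorescence before TRH EC20 addition; 0% is about no effect.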 The conditions noted are these: TRH receptor agonist cell assay; at 2 µM; stronger effect = higher value. An excerpt:
NIH Chemical Genomics Center [NCGC]
NIH Molecular Libraries Probe Centers Network [MLPCN]
Assay Submitter (PI): Marvin Gershengorn
This project aims to identify small drug-like molecules that activate (agonists) the thyrotropin releasing hormone (TRH) receptor (TRHR) or enhance its TRH-stimulated activity (allosteric enhancers). TRHR, a drug-accessible cell surface receptor expressed in specific brain regions, and its ligand TRH have been implicated in several central nervous system disorders, including depression and anxiety. Small molecule TRHR agonists or allosteric enhancers that are metabolically stable and able to cross the blood-brain barrier might serve as probes to elucidate the roles of brain TRH receptors in animal models, and might be valuable as lead compounds for the development of drugs to treat patients with central nervous system disorders.
Upon TRHR-Gq activation in TRHR cells, intracellular calcium is released from stores in the endoplasmic reticulum. […] This validation screen measures compound-induced activation of calcium release.
For the HTS assay freshly prepared cells are plated at a density of 2000/well in 3 ul of complete DMEM medium containing 10% serum in 1536-well plates and cultured over night at 37 C in a humidified incubator with 5% CO2. The next day, 2 ul of a no wash calcium dye (ABD Bioquest) was added to the cells and plates were incubated at room temperature for 1 hour. For the assay, assay plates were loaded into the FDSS kinetic plate reader. A 10 cycle (1 second/cycle) baseline measurement is taken and then the FDSS online 1536 pintool delivers 23 nl of compound library (as well as TRH controls) to the plate. The plate is measured for kinetically at 1 cycle/sec for 180 seconds and is considered to be the agonist portion of the assay (eg, compounds which activate a positive calcium response during this portion are flagged as potential agonists). Following the 180 second read, 1 ul of either an EC20 (positive modulation assay) is delivered by an onboard pipette head. Measurements are taken kinetically for an additional 180 seconds.
TRHR FDSS Screening Protocol
1. Reagent, 3 uL 2000 cells/well 1536 TC treated Black plate in media containing 10% FCS
2. Time, 18 hours, 33.5C 5% CO2 (cells grown at 37C)
3. Reagent, 2 uL ABD fluo-8 Ca dye
4. Time, 30 min-1.5hrs hours, Room temp (6 plates/batch)
5. Detector, EX 480/EM 530C, FDSS 10 cycles baseline (1sec/cycle)
6. Compound, 23 nL of stock solution from library
7. Detector, EX 480/EM 530C, FDSS 230 cycles (1sec/cycle) Agonist mode
8. Compound, 1 ul EC20 of TRH made up in HEPES HBSS, 10 nM final
9. Detector, EX 480/EM 530C, FDSS 100 cycles (1sec/cycle) Potentiator mode
In general terms: Quantitative high-throughput screening tests each substance at several concentrations.
Turning to `Cc1nc2ccccn2c(=O)c1CCN1CCC(C(=O)c2ccc(F)cc2)CC1`, the activation is 1.44% (inactive).
Turning to `C[C@]12CCC(=O)C=C1CC[C@@H]1[C@@H]2C(=O)C[C@@]2(C)[C@H]1CC[C@]2(O)C(=O)CO`, the activation is -0.125% (inactive).
The result for `Cc1scc2c1N(C(=O)CN1CCN(C)CC1)c1ccccc1NC2=O` reads 0.5% (inactive); that for `CC(N=C(NC#N)Nc1ccncc1)C(C)(C)C` (stereo not given), 0.125% (inactive); that for `CN(C)C(=O)Oc1cccc([N+](C)(C)C)c1`, 0.625% (inactive).
On to `CC1=C(C)C(=O)C(CCCCC#CCCCC#CCO)=C(C)C1=O`, for which the activation was -4.88% (inactive).
As to `CC(=O)Nc1nnc(S(N)(=O)=O)s1`, the activation is 1.38% (inactive).
In the case of `CCNC(=O)N1CCN(CCCC(c2ccc(F)cc2)c2ccc(F)cc2)CC1`, the activation was 6.5% (inactive).
The result for `Nc1ncn([C@@H]2O[C@H](CO)[C@@H](O)[C@H]2O)c(=O)n1` reads 1.31% (inactive); that for `CC(C)COCC(CN(Cc1ccccc1)c1ccccc1)N1CCCC1` (stereo not given), 0.812% (inactive).
For `CN(C(=O)CCCOc1ccc2[nH]c(=O)ccc2c1)C1CCCCC1` the value was 1.44% (inactive).
With `CCCN(CCC)C(=O)C(CCC(=O)O)NC(=O)c1ccccc1` (stereo not given), the activation is 1.56% (inactive).
Regarding `CCCN1C[C@H](CSC)C[C@@H]2c3cccc4[nH]cc(c34)C[C@H]21`, the activation was 1.44% (inactive).
With `c1ccc2c(c1)CCCC2C1=NCCN1` (stereo not given), the activation is 1.25% (inactive).
As to `COCC(=O)O[C@]1(CCN(C)CCCc2nc3ccccc3[nH]2)CCc2cc(F)ccc2[C@@H]1C(C)C`, the activation is 7.31% (inactive).
On to `CCCCNc1ccc(C(=O)OCCN(C)C)cc1`, for which the activation is 1.31% (inactive).
Turning to `C[N+](C)(C)CCOC(=O)CCC(=O)OCC[N+](C)(C)C`, the activation is 0.188% (inactive).
Take `O=C(O)CCCCCCCC(=O)O`: the activation is -3.19% (inactive).
In the case of `CCCC(C(=O)OCCN(CC)CC)(c1ccccc1)c1ccccc1`, the activation was -7.5% (inactive).
For the compound `O=C1NCN(c2ccccc2)C12CCN(CCCC(c1ccc(F)cc1)c1ccc(F)cc1)CC2`, the activation was 0.75% (inactive).
The result for `COc1cc(C(=O)OCCCN2CCCN(CCCOC(=O)c3cc(OC)c(OC)c(OC)c3)CC2)cc(OC)c1OC` reads 0.688% (inactive).
The result for `CCN(CC)CCNC(=O)c1cc(S(C)(=O)=O)ccc1OC` reads 0.0625% (inactive); that for `CC(=O)OCC1=C(C(=O)O)N2C(=O)[C@@H](NC(=O)Cc3cccs3)[C@H]2SC1`, 0.938% (inactive); that for `COc1cc2c(cc1OC)-c1cc(=Nc3c(C)cc(C)cc3C)n(C)c(=O)n1CC2`, -6.75% (inactive).
Consider `Cc1ccc(=O)n(-c2ccccc2)c1`, for which the activation is 0.875% (inactive).
In the case of `CCN(Cc1ccncc1)C(=O)C(CO)c1ccccc1` (stereo not given), the activation is 0.375% (inactive).
Regarding `COc1cc(Cc2cnc(N)nc2N)cc(OC)c1OC`, the activation is 0.312% (inactive).
Take `CN=C(NC#N)NCCSCc1nc[nH]c1C`: the activation is 1.12% (inactive).
The result for `c1cnc(N2CCN(Cc3ccc4c(c3)OCO4)CC2)nc1` reads -3.31% (inactive).
For `NC(=O)c1ncn([C@@H]2O[C@H](CO)[C@@H](O)[C@H]2O)c1O`, the activation is 1.12% (inactive).
Take `CC(C(=O)O)c1ccc(CC2CCCC2=O)cc1` (stereo not given): the activation is 1.56% (inactive).
As for `CC(C)(C)NCC(O)c1cc(O)cc(O)c1` (stereo not given), the activation is 0.438% (inactive).
For `Cc1nc2c([nH]1)c(=O)n(C)c(=O)n2Cc1ccco1`, the activation was 0.812% (inactive).
`NC(N)=N/N=C/c1c(Cl)cccc1Cl`: the activation is -6.19% (inactive).
Turning to `O=C(CCNNC(=O)c1ccncc1)NCc1ccccc1`, the activation is 0.188% (inactive).
The result for `N[C@@H](COP(=O)(O)O)C(=O)O` reads 1% (inactive); that for `CCN(CC)CCNC(=O)c1ccc(NC(C)=O)cc1`, 0.312% (inactive); that for `CCCN(CCC)CCc1cccc2c1CC(=O)N2`, -3.31% (inactive).
With `CCOC(=O)C1=C(C)NC(C)=C(C(=O)OC)C1c1cccc(Cl)c1Cl` (stereo not given), the activation was 1.12% (inactive).
Take `C(=C\c1ccccc1)/CN1CCN(C(c2ccccc2)c2ccccc2)CC1`: the activation is 0.438% (inactive).

These data come from PubChem BioAssay (NCATS).
